Screens: PubChem BioAssay, National Center for Advancing Translational Sciences (NCATS)
p53ts 39C tox – p53ts cell cytotoxicity, nonpermissive temperature | H1299-p53A138V viability at 39C, ATP luminescence, 24 h | Potency, µM (top dose mostly 46.1 µM), usual class: cytotoxic | 130,000 compounds, 1.5% hits; further: nearly all actives have a fitted effect of over 55% in size
Imprint erasure – genomic imprint erasure induction | mouse ES Peg3-LacZ reporter, beta-gal luminescence, 40 h | Potency, µM (doses to about 60.7 µM), hits mostly activators | 110,000 compounds, 0.02% hits | AID 1948
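Readout: BetaGlo luminescence (5 min, room temp) for LacZ from the normally silent maternal Peg3 allele in female Peg3LacZ-Neo ES cells. Cells 300/well, 40 h, 37C, 5% CO2. Data normalized per plate to negative controls.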
p53ts 32C kill – kills p53ts cells at the permissive temperature | H1299-p53A138V at 32C, ATP luminescence viability, 24 h | Potency, µM (series often up to 46.1 µM), hits mostly cytotoxic | 130,000 compounds, 0.93% hits; further: nearly all actives have a fitted effect of over 55% in size
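Cells: H1299 p53ts (A138V), 600/well, pre-incubated 16–30 h at 37C. Cpd up to 46 uM, 24 h, 32C. Readout: ATPlite luminescence, 20 min RT. Normalization: DMSO vs tamoxifen 100 uM. AC50 by Hill equation.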
IkB sig inh – suppresses IkB signaling in ABC-DLBCL reporter cells; 110,000 compounds, 0.04% hits; ABC-DLBCL IkBa-CBG/CBR dual luciferase ratio, 4 h; response scale: scaled: untreated 0%, proteasome inhibitor 100%; AID 445; Potency, µM (titrated, usually from 57.1 µM); active means well fitted curve in the direction sought with a large enough effect in the signal ratio, not every such curve was filed as active; inconclusive means small, poorly fitted or top-dose-only effect, or a change in a side signal; the % refers to the signal ratio;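 further: the direction sought is a rising ratio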
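Curves were fitted separately to fusion (green), unfused (red) and ratio luminescence, then classed by r2, magnitude and activity. Cells: OCI-Ly3, 4 h compound plus doxycycline at 37C; 10 uM MG-132 defined full response.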
CRE Fsk mod – CRE-bla signaling modulation under forskolin stimulation | CHO CRE-bla reporter (cAMP response element driving beta-lactamase), forskolin EC10, beta-lactamase ratio | Potency, µM (titrated, usually from 38.2 µM), actives largely listed as activators | 71,000 compounds, 2.5% hits | AID 662; active means well fitted activation curve with a large enough effect in the signal ratio, with a control signal flat, not every such curve was filed as active; inconclusive means small, poorly fitted or top-dose-only effect, or effect the other way, or a change in a side signal; the % refers to the signal ratio
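Cells were plated overnight at 37 °C, exposed to compound titrations plus EC10 NKH 477 for 3 h, then given CCF4 dye for 2 h at room temperature. Blue/green (460/530 nm) ratio was converted to %Activity and AC50 values calculated.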
CHO tox 24h – cytotoxicity in CRE-bla CHO cells at 24 h. activity, negative = viability loss, % at 46.1 µM. CRE-bla CHO viability, ATP luminescence, 24 h. AID 905. 120 tested, under 10 active. shares compounds with CRE Fsk mod
CHO tox 40h – reduces CRE-bla CHO cell viability after 40 hours; shares compounds with CRE Fsk mod; CRE-bla CHO viability, ATP luminescence, 40 h; Potency, µM, hits mostly inhibitors; 120 tested, under 10 active; AID 906
CRE-luc potent – confirmation of CRE signaling potentiators in HEK293 CREB reporter cells. Potency, µM (top dose mostly 38.3 µM), most hits filed as activators. 120 compounds, 80% hits. shares compounds with CRE Fsk mod. AID 907. HEK293 CRE-luc2P, NKH477 EC10 potentiation, luminescence, 4 h
Hits are given with their value; . = inactive; ? = inconclusive; / = no result shown; [ ] = dose if it differs, or a comment. Compounds with a hit are over-represented: about 3% of the library has one in this group of screens. Unless noted, the call rests on the fitted dose curve; in most records, active means well fitted curve in the direction sought with a large enough effect; inconclusive means small, poorly fitted or top-dose-only effect, or another doubt; inactive means no such curve, though single readings can be large; an effect the other way counts as inactive or inconclusive.

SMILES | p53ts 39C tox | Imprint erasure | p53ts 32C kill | IkB sig inh | CRE Fsk mod | CHO tox 24h | CHO tox 40h | CRE-luc potent
Cc1cc(N2CCN(S(=O)(=O)Cc3ccccc3)CC2)n2ncnc2n1 | . | . | . | . | . | / | / | /
Cn1c(=O)c(-c2ccccc2)nc2cnc(Oc3ccccc3)nc21 | . | / | . | .[11.4 µM] | . | / | / | /
COc1nc(Nc2nc3ccccc3c(=O)[nH]2)nc2ccc(C)cc12 | . | . | . | ? | 1.6µM | ? | 4µM | ?
COc1cc(NC(=O)CCc2c(C)nn(-c3ccc(N4CCCCC4)nn3)c2C)cc(OC)c1OC | ? | .[10.9 µM] | ? | ? | / | / | / | /
Cc1nn(-c2ccc(Cl)cc2)c2sc(C(=O)N3CCN(c4ccccn4)CC3)cc12 | . | . | . | . | . | . | . | 1.4µM
Cn1c(=O)n(-c2ccc3c(c2)OCO3)c2nc(-c3ccc(Cl)cc3)nc(C(N)=O)c21 | . | .[10.9 µM] | . | . | / | / | / | /
Cc1cc(N2CCN(S(=O)(=O)c3ccc4c(c3)OCCO4)CC2)n2ncnc2n1 | . | . | . | . | 5µM | . | . | 13µM
COc1cc(-c2nnc3sc(-c4ccco4)nn23)cc(OC)c1OC | . | . | . | . | 1µM | . | . | 3.2µM
COc1cc2c(cc1OC)-c1c(OC)c(OC)cc3ccnc(c13)C2=O | . | . | . | .[11.4 µM] | ? | . | ? | 0.16µM
CCc1c(C)nc(Nc2nc(C)c3cc(OC)ccc3n2)[nH]c1=O | . | . | . | ? | ? | / | / | /
CCCN(C#N)c1nc(NCC)nc(NC(C)C)n1 | . | . | . | ? | 10µM | . | . | 1.4µM
COc1cccc2c(C)nc(Nc3nc(CSc4nnc(C)s4)cc(=O)[nH]3)nc12 | . | . | . | . | ? | ? | . | 6.3µM
CSc1nc2ccc(Nc3nc(N4CCOCC4)nc(N4CCOCC4)n3)cc2s1 | . | . | . | ? | 3.2µM | . | ? | 0.63µM
O=C(CCSCc1cccc(Cl)c1)N1CCN(c2ccc(Cl)cc2)CC1 | ? | .[10.9 µM] | . | ? | / | / | / | /
CN1CCN(C(=O)Nc2cccc(Cl)c2)c2cccnc21 | . | .[10.9 µM] | . | . | / | / | / | /
CC1=C(C(=O)Nc2ccccc2C)C(c2ccco2)n2ncnc2N1 (centres undefined) | . | .[10.9 µM] | . | . | / | / | / | /
Cc1ccc(C(=O)[C@@H]2[C@@H]3[C@@H](C(=O)[C@@H]4OC[C@H]3O4)[C@@H]3C=Cc4ccccc4N23)cc1 | / | / | / | .[11.4 µM] | ? | / | / | /
Cc1ccc(NC(=O)c2cc(S(=O)(=O)N3CCCCC3)c[nH]2)cc1N(C)C | / | / | . | / | / | / | / | /
CCN1CC=C2C(C#N)=C(N)C(C#N)(C#N)C(CCc3ccccc3)C2C1 (centres undefined) | . | / | . | . | . | / | / | /
COc1cc(C2=NOC(C(=O)N3CCN(c4ccc(F)cc4)CC3)C2)cc(OC)c1OC (centres undefined) | . | . | . | ? | 0.63µM | . | . | 4µM
COc1ccc(-n2c(=O)c(-c3cc(F)cc(F)c3)nc3cnc(N4CCNCC4)nc32)cc1 | ? | / | . | .[11.4 µM] | ? | / | / | /
